Sampled rows, rich in hits. Any-hit rate of the full collection: about 1.7%.
PTHR1 ag: qHTS for PTHR1 Agonists: Primary Screen; Parathyroid hormone/parathyroid hormone-related peptide receptor (Homo sapiens), Q03431; Potency, µM (titrated, usually from 115 µM), inactives show top-dose activation, actives largely listed as activators; HEK293 GP2 PTHR1 cells, GloSensor cAMP luminescence, 1 h; AID 743266, 2014; 410,000 tested, 0.075% active; note: nearly all actives have a fitted effect of over 55% in size
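HEK-293-derived GP2 cells expressing PTHR1 and a GloSensor cAMP reporter, 3,000/well, plated overnight, given luciferin plus IBMX (each 0.5 mM as added) for 1 h at 37 °C, then compound for 1 h at 37 °C. Luminescence was read after 15 min at room temperature.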
GLP1R ag: qHTS of GLP-1 Receptor Agonists; Glucagon-like peptide 1 receptor (Homo sapiens), P43220; HEK293 GLP-1R CRE-luciferase, luminescence, 4-6 h; cells express a hypersensitive GLP-1R form; Potency, µM (top dose mostly 45.6 µM), for the others: at the top dose activation, usual class: activators; 380,000 tested, 0.007% active; AID 624172, 2012; note: % of control where 0% means no effect
Target sequence (P43220 whole entry, looked up): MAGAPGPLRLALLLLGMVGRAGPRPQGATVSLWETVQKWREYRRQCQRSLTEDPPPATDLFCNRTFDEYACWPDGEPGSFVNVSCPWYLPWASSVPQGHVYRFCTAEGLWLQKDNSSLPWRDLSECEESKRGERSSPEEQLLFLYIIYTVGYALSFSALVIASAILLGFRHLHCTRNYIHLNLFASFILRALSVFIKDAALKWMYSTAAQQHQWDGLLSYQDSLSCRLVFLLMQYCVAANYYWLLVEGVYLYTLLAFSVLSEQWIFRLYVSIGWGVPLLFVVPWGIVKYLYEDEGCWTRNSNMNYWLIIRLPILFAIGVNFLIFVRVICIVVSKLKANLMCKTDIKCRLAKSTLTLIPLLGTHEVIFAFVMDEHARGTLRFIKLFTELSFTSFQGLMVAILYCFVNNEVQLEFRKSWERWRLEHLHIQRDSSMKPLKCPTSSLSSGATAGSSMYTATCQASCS
GLP1R cytotox: qHTS of GLP-1 Receptor Inverse Agonists: Cytotox Screen | HEK293 cAMP-luciferase reporter cells, luminescence, 24 h | Potency, µM (doses to about 38.3 µM), for inactives: at the top dose activity change, negative = inhibition, hits mostly inhibitors | 410,000 tested, 0.13% active;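 note: loss of luciferase light is scored as toxicity; % is set by controls: 0 for no effect and ±100 for the full control effect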
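A 23 nL compound transfer followed 12 hours of cell culture at 37 deg C; exposure then lasted 24 hr. Luciferase assay detection reagent was dispensed and plates read for luminescence after a 12 min room-temperature wait.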
GLP1R inv ag: qHTS of GLP-1 Receptor Inverse Agonists (Inhibition Mode); HEK293 GLP-1R CRE-luciferase, luminescence, 24 h; GLP-1R form is constitutively active; AID 624417, 2012; Potency, µM (titrated, usually from 38.3 µM), for the others: top-dose activity change, negative = inhibition, most hits filed as inhibitors; Glucagon-like peptide 1 receptor (Homo sapiens), P43220; 410,000 tested, 1.6% active; note: % is set by controls: 0 for no effect and ±100 for the full control effect; nearly all actives have a fitted effect of over 55% in size
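Luminescence readout: a drop in cAMP-driven luciferase signal flags inverse agonism at a constitutively active GLP-1R stably expressed in HEK293. Compound exposure lasted 24 hr at 37 deg C, 5% CO2.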
Numbers without * were called inactive; i = inactive; ? = inconclusive; nt = not tested or not shown; [ ] = remark or other dose. Calls come from the whole dose curve; as a rule, active = well fitted curve in the direction sought with a large enough effect; inconclusive = small, poorly fitted or top-dose-only effect, or another doubt; inactive = no such curve, though single readings can be large; an effect the other way counts as inactive or inconclusive. Potency is the fitted concentration of half-maximal effect.

SMILES	PTHR1 ag	GLP1R ag	GLP1R cytotox	GLP1R inv ag
C[C@@H]1C[C@@H]([C@H](O)CC2CC(=O)NC(=O)C2)C(=O)[C@@H](C)C1	i	-19%	-38%	0.79µM*
Cc1ccc(NC(=O)C2CCN(C(=O)c3cnn(-c4ccccc4)c3-n3cccc3)CC2)cc1Cl	-9%	nt	-15%	?
CCNC(=O)C1CCCN(Cc2cc(C(F)(F)F)ccc2Cl)CC1 (configuration not stated)	i	7%	2%	?
c1ccc(N2CCN(c3ncnc4c3nc3n4CCCCC3)CC2)cc1	-36%	2%	-8%	-8%
COc1cccc(Nc2nc(C(N)Cc3ccc(Cl)cc3)cs2)n1 (configuration not stated)	-13%	-6%	?	?
COC(=O)C1=C(c2ccc(OC(F)(F)F)cc2)C[C@@H]2CC[C@H]1N2C(=O)NCc1cccc2ccccc12	-9%	1%	1%	7.9µM*
COC(=O)C1(C(=O)OC)C[C@H](c2ccc(OC)cc2)N(Cc2ccccc2OC)[C@@H]1c1cccs1	-14%	nt	1%	10µM*
CC(C)(C)c1csc(NC(=O)Nc2ccccc2)n1	-93%	29%	6%	10µM*
C=C1C(=O)O[C@@H]2C[C@@H](C)[C@@H]3C=CC(=O)[C@@]3(C)[C@@H](O)[C@H]12	-54%	-10%	?	2.5µM*
CNCCCOc1ccc(Cl)cc1C(C)(C)C	i	7%	?	3.5µM*
CC12CC(c3ccccc3O1)N(C(=O)c1ccco1)C(=S)N2c1ccc(F)cc1 (configuration not stated)	?	-7%	?	10µM*
CCc1cccc(NC(=O)c2ccc(NC(=O)N3CCSc4ncccc43)cc2)c1	-32%	nt	-10%	-6%
CCC(=O)O[C@@](Cc1ccccc1)(c1ccccc1)[C@H](C)CN(C)C	nt	-7%[96 µM]	nt	nt
CC12CCC(=O)CC1CCC1C2CCC2(C)C1CCC2(C)O (configuration not stated)	nt	-7%	nt	nt
COc1cc(CN2CCCC(C(=O)c3sccc3C)C2)cc(OC)c1O (configuration not stated)	i	-4%	1%	9%
O=C(Cn1c(=O)nc(-c2ccccc2)c2cc(Cl)ccc21)NCc1ccccc1	-53%	nt	-16%	0%
Cc1ccsc1C(=O)C1CCCN(Cc2cccc(OCCO)c2)C1 (configuration not stated)	i	11%	-13%	-10%
Cc1cccc(-c2cc3nc(-c4ccccc4)cc(N4CCC5(CC4)OCCO5)n3n2)c1	i	0%	113%	10µM*
O=C1C2C3CCC(C3)C2C(=O)N1c1ccc(OS(=O)(=O)c2ccccc2)cc1 (configuration not stated)	-92%	10%	-4%	3.2µM*
COc1cc(C(=O)Oc2ccccc2/C=N/NC(=O)c2ccc(C)cc2)cc(OC)c1OC	i	4%	?	1.6µM*
Cc1cccc(C(=O)N2CCC(=O)N(C(COCc3cccc(Cl)c3)Cc3ccccc3)CC2)c1 (configuration not stated)	i	4%	-8%	8.9µM*
Cc1cccc(C(O)c2ncc(-c3ccccc3Cl)[nH]2)c1C (configuration not stated)	-17%	-3%	5%	?
COc1cccc(CC(=O)N2CCN(Cc3cccc(Cl)c3)CC2)c1	-14%	13%	-16%	?
Cc1ccccc1CN1CCN(Cc2ccccc2)CC1	45µM*	1%	7%	-22%
Cc1cc(NC(=O)c2cc(-c3cccc(Cl)c3)on2)nn1Cc1ccc(Cl)cc1	-42%	nt	-2%	-15%
CCc1ccc(NC(=O)c2cnc3sc(N4CCCC4)nn3c2=O)cc1	-35%	nt	-2%	-4%
CC(C)CCn1c(N)c(C(=O)OCC2CCCO2)c2nc3ccccc3nc21 (configuration not stated)	-25%[57.5 µM]	0%	254%	4µM*
CC(C)(C)OC(=O)[C@H](Cc1ccccc1)NC(=O)c1nc[nH]c1C(=O)NC1CCN(C(=O)OC(C)(C)C)CC1	-49%	-4%	?	10µM*
OC(c1ccccc1)(c1ccc(Cl)cc1)C1CN2CCC1CC2 (configuration not stated)	21%	1%	?	1.6µM*
COc1cc(/C=C(/C)[N+](=O)[O-])ccc1OCc1ccccc1Cl	-29%	-8%	?	7.1µM*

From PubChem
